Out of some 47,000 compounds screened, about 95 (0.2%) were called active. The full list was thinned out, with actives kept by preference. Unmarked numbers belong to inactive results. Rule as the data show it: active = inhibition above about 30%; inactive = the rest.
What follows are molecules tested against Ubiquitin carboxyl-terminal hydrolase isozyme L1 (Homo sapiens) (UniProt P09936) (assay: inhibitors of human UCHL1 deubiquitinase (AID 1645859)). Settings: purified UCHL1, Ub-rhodamine cleavage fluorescence; at 20 µM; hits give high values.
Sequence of Ubiquitin carboxyl-terminal hydrolase isozyme L1 (Homo sapiens) (P09936 whole entry, looked up): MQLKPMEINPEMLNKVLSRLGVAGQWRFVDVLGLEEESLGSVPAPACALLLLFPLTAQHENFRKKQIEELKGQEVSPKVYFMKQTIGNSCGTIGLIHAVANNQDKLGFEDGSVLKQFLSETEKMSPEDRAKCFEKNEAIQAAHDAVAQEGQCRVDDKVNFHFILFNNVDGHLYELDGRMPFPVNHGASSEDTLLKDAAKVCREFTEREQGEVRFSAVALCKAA

Structure (SMILES)	inhibition
CC1(C)Cc2c(c(-c3ccco3)nc3sc4c(SCCCc5ccccc5)ncnc4c23)CO1	56.3% (active)
Cc1nn(CCC(=O)Nc2ccccc2F)c(C)c1S(=O)(=O)N1CCOCC1	-2.99%
c1coc(CNc2nc(Nc3cccc4ccccc34)nc3ccccc23)c1	5.02%
CCOC(=O)C(Cc1ccccc1)NC(=O)CCC(=O)c1ccc(OC)cc1 (centres undefined)	1.4%
Cc1cc(F)ccc1NC(=O)c1cc(C2CC2)n2nccc2n1	1.97%
COc1cccc(CN2CC[C@@H]3CNS(=O)(=O)[C@@H]3CC2)c1	5.2%
O=C(C1=Cc2ccccc2OC1)N1CCN(c2ccccc2)CC1	0.226%
Cc1nc(Nc2ccccn2)cc(C2CCCN2Cc2ncc[nH]2)n1 (centres undefined)	-2.35%
COCCCn1c(C(=O)N2CCC(C)CC2)cc2c(=O)n3ccccc3nc21	-5.93%
COc1ccc(-n2ncc3c2NC(=O)CC32C(=O)N(CC(C)C)c3ccc(F)cc32)cc1 (centres undefined)	3.31%
CC(=O)OC(C)[C@]12C=C(C)[C@H]3[C@H](C)[C@@H](O[C@H]4CC[C@@H](O)[C@@H](C)O4)C4=CC(=O)C=C(N1C(=O)[C@@](C)(O)C2=O)[C@]43O (some centres undefined)	-4.12%
CN(C)S(=O)(=O)N1C[C@H](OCc2ccccn2)[C@H]2OCCC[C@H]21	-1.03%
CCn1c(=O)c2ccccc2n(Cc2nc(-c3ccc(C)cc3)no2)c1=O	-1.69%
Cc1cc(/C=C2/C(=N)N3C=CSC3=NC2=O)c(C)n1-c1ccc(F)cc1	-13%
Cc1noc(C2CN(Cc3nccs3)Cc3ccnn3C2)n1 (centres undefined)	-2.68%
CCCN1CCC(Nc2ncnc3scc(-c4ccccc4)c23)CC1	-1.59%
O=C1CCCN1c1ccc(S(=O)(=O)N2CCc3ccccc3C2)cc1	-1.26%
Cn1cc2nc(SCC(=O)NCc3ccc(Cl)cc3)n(CC3CC3)c(=O)c2n1	-3.8%
COc1cccc(C(=O)NC2CC(=O)N(c3ccc(F)cc3)C2)c1OC (centres undefined)	0.016%
COc1ccc(N2C(=O)c3ccccc3NC2c2ccc(OCC(N)=O)cc2)cc1 (centres undefined)	3.76%
O=C(c1noc2ccc(S(=O)(=O)N3CCCC3)cc12)N1CCCC1	0.984%

Structure (SMILES)	inhibition
Cn1cccc1/C(C#N)=C\c1ccc2c(c1)OCO2	12.5%
Cc1ccccc1CN1C(=O)N(c2cccc(F)c2)c2ncccc2S1(=O)=O	3.52%
COc1ccc(C(NC(=O)CN(C)Cc2ccc3c(c2)OCO3)c2ccccc2)cc1 (centres undefined)	6.51%
CCc1nnc2ccc(C(=O)N3CCN(c4ccccn4)CC3)cn12	1.5%
NS(=O)(=O)c1ccc(CCNc2nccn(-c3ccc4c(c3)OCO4)c2=O)cc1	-4.71%
O=C(C1CCC1)N1CCN2C(=O)c3ccccc3[C@H]2C1	-4.57%
O=C(CCc1nnc2ccc(N3CCCCC3)nn12)NCC1CCCO1 (centres undefined)	-1.95%
Cc1nc2c(c(=O)[nH]1)C(c1ccc(OCc3ccccc3F)cc1)CC(=O)N2 (centres undefined)	-1.23%
CS(=O)(=O)N1CCn2c(nnc2-c2cncc(Br)c2)C1	1.7%
CN(C)c1ncc(CN2CCN(C)C(c3ccccc3)C2)cn1 (centres undefined)	-0.428%
O=C1COC2(CCN(C(=O)C3(c4ccccc4)CCOCC3)C2)CN1c1ccc(F)cc1 (centres undefined)	2.68%
O=C(C1CCN(c2nc3ccc(-c4cccnc4)nc3s2)CC1)N1CCOCC1	-0.864%
Cc1cc(-c2cncnc2-c2ccc(CNC(=O)Cc3cc(F)ccc3F)cc2)on1	2.52%
Cc1ccc(CN2C[C@H]3C[C@H](C(=O)NC(C)C)[C@@H](C2)O3)o1	2.08%
Cc1ccc(NC(=O)CCc2nc(CSc3nnc(-c4ccco4)o3)no2)cc1C	1.67%
Cc1ncc(-c2ccncc2)c(C2CCN(C(=O)c3cnccn3)CC2)n1	0.226%
Cc1cc(C)c(NC(=O)CCN2C(=O)c3cccnc3Sc3ccccc32)c(C)c1	-0.793%
Cc1cc(C)n2nc(C(=O)N3CCCC(c4[nH]ncc4C)C3)cc2n1 (centres undefined)	-2.57%
Cc1ccc(CNc2nc3nc(CN4CCc5ccccc5C4)cc(=O)n3[nH]2)cc1	-0.288%
COc1ccc(NC(=O)CN(C)C(=O)c2ccc3c(c2)nnn3C)cc1	2.41%
CCCOc1ccnc2c1c(=O)n(CC(=O)NC1CCCC1)c(=O)n2C	-3.9%

Structure (SMILES)	inhibition
COc1ccc(C2c3cccn3CCN2C(=O)Nc2cccs2)cc1 (centres undefined)	-66.3%
Cn1c(CCN2CCCC2)nc2cc(NS(=O)(=O)c3ccccc3)ccc21	-2.94%
Cc1ccccc1Cn1cc(/C=C2/C(=N)N3N=C(COc4ccccc4)SC3=NC2=O)c2ccccc21	-1.05%
CCc1cnc(N2CCC3(CC2)CC(Oc2cccnc2)C3)nc1	-4.29%
Cn1c(=O)c2c(-c3ccc(C(C)(C)C)cc3)n(-c3ccccc3Cl)cc2n(C)c1=O	3.67%
O=C(CCc1ccncc1)N(Cc1ccc2c(c1)OCO2)C1CCCCC1	-0.303%
O=C(Nc1cccc(-c2cccc(F)c2)c1)C1CCN(Cc2cccc3c2OCO3)CC1	6.73%
N#Cc1cnc2ccccc2c1N1CCC(C(=O)N2CCCCC2)CC1	-2%
COc1ccccc1C1CNCCN1Cc1cnc(N(C)C)nc1 (centres undefined)	-0.867%
CCc1nc(SCC(=O)Nc2cccc(OC)c2)c2c(=O)n(C)c(=O)n(C)c2n1	-0.222%
O=C(COc1cccc2ccc(N3CCC(Cc4ccccc4)CC3)nc12)NCc1ccc(F)cc1	2.33%
O=C1CC2(C(=O)Nc3ccccc32)c2cnn(-c3ccccc3Cl)c2N1 (centres undefined)	-0.024%
Cc1nnc(-c2c(C)[nH]c(C)c2S(=O)(=O)NCc2ccccc2)o1	-1.69%
COc1ccc(C(=O)N2CCCC(c3ccnc(=O)[nH]3)C2)cn1 (centres undefined)	-1.26%
COc1ccc(NC(=O)c2cnc(N3CCCC3)nc2C)cc1OC	2.41%
COc1ccc(NC(=O)C2=C(C)Nc3ncnn3C2c2cccc(OCc3ccc(F)cc3)c2)c(OC)c1 (centres undefined)	4.6%
C=C1CCC2[C@](C)(CCC[C@]2(C)C(=O)OC)[C@H]1CCc1ccoc1/C=C/C(=O)O (some centres undefined)	9.97%
O=C(Cc1ccccc1Cl)Nc1ccc(N2CCOCC2)cc1	2.8%
Fc1ccccc1Cn1c(COc2ccccc2)nc2ccccc21	8.93%
O=C(Cn1cnc(S(=O)(=O)N2CCc3ccccc32)c1)Nc1ccc2c(c1)OCO2	-7.24%
C/C=C(\C)C(=O)O[C@@H]1C[C@@]2(C)CC[C@H](C(C)C)[C@@]2(O)CC[C@@]1(C)O	-2.54%

Structure (SMILES)	inhibition
COCC(=O)N1CCN2C[C@H]1C(=O)NC[C@H]1O[C@@H](CC(=O)N[C@H]3C[C@@H](C2=O)N(Cc2ccc(OC(F)(F)F)cc2)C3)[C@H](O)[C@@H]1O	-6.2%
Cc1cnn(CC2CCCN2Cc2nc(-c3ccco3)no2)c1 (centres undefined)	-8.36%
O=C(CCc1c[nH]c2ccccc12)N1CCN(C(=O)C2CCCO2)CC1 (centres undefined)	-0.0658%
O=C(c1cc2occc2c(Nc2ccc(F)cc2)n1)N1CCN(C(=O)c2ccco2)CC1	3.68%
Cc1ccc(-n2cc(-c3noc(C(=O)Nc4ccc(F)cc4C)n3)nn2)cc1	38.3% (active)
CC1CCN(C(=O)Cn2c(=O)n(Cc3ccccc3)c(=O)c3cc(Cl)ccc32)CC1	3.62%
c1cc(N2CCCCCC2)ncc1-c1noc(CN2CCCC2)n1	0.394%
CSc1ncnc2c1sc1nc(-c3ccccc3)c3c(c12)CC(C)(C)OC3	2.83%
CCn1nccc1-c1cccc(-c2noc(-c3ccccn3)n2)c1	3.84%
COc1cc(Cl)c(NC(=O)c2cc(-c3ccccn3)n[nH]2)c(OC)c1	8.97%
O=C1NC[C@@H](Cc2ccccc2)NC(=O)C2(C/C=C/COc3ccccc31)CCNCC2	2.07%
O=C1OCC2=C1C(c1ccccc1)CC(=O)N2c1cccc(F)c1 (centres undefined)	-0.0471%
O=c1c2ccccc2c(-c2nc(-c3ccncc3)no2)cn1-c1ccc(F)cc1	3.33%
COC(=O)C(C(C)C)N1CCc2c(C)nc3cc(C#N)nn3c21 (centres undefined)	-5.64%
Cc1cc(OCc2ccc(Cl)cc2Cl)cc2c1C(=O)CC(C)(C)O2	3.56%
O=C(NCc1ccc(F)cc1F)c1csc(C(=O)NC2CC2)n1	-3.4%
Cc1ccc(S(=O)(=O)N2CCC(c3nc(C(=O)N(C)C)c(C)o3)CC2)c(C)c1	-3.64%
Cc1cccc(-c2nccnc2C2CCCN(C(=O)c3cnccn3)C2)c1 (centres undefined)	5.49%
Cc1cnn(CC2CCCCN2C(=O)Cc2c(C)noc2Cl)c1 (centres undefined)	0.232%
O=C(Cn1cc(SCc2cccc(F)c2)c2ccccc21)N1CCCCCC1	7.23%
O=C(C1CCCN(S(=O)(=O)c2ccccc2)C1)N1CCN(CCc2ccccn2)CC1 (centres undefined)	-1.48%

Source: PubChem BioAssay AID1645859 (Buhrlage Lab, Dana-Farber Cancer Institute and Novartis …, 2021)
